{"source": "PubChem BioAssay"}
{"target": "Fibroblast growth factor 2 (Homo sapiens) (UniProt P09038)", "sequence (P09038 whole entry, looked up)": "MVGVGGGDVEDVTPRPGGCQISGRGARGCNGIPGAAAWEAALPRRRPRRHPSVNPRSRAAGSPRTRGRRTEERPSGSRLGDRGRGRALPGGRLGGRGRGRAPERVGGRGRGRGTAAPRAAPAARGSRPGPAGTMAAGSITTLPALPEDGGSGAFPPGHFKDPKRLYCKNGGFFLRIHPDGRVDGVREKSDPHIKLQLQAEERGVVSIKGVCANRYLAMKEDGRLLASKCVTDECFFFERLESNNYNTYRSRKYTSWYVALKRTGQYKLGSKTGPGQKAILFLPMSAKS", "assay": "FGF2 binders on small-molecule microarrays, primary screen, biochemical, small-molecule microarray, 635/667 nm fluorescence (AID 1133)", "details": "small-molecule microarray binding, FGF2, fluorescence 635/667; higher = more signal"}
{"smiles": "O=C1C[C@H](c2ccccc2)[C@H](c2ccc(Br)cc2)O1", "composite z-score": -0.0946}
{"smiles": "CO[C@H]1COC(=O)CC=C[C@@H](C)COC(=O)[C@H]2CCCN2C(=O)CC=C[C@H]1C", "composite z-score": 1.96}
{"smiles": "O=C(NN=C1C[C@@H](O)[C@@H](O)[C@@H]2[C@@H]3C(=O)N(Cc4ccccc4)C(=O)[C@@H]3CC[C@H]12)OCc1ccccc1", "composite z-score": 0.388}
{"tested_on": "not listed separately", "assay": "mitochondrial membrane potential change in A549 cells, profiling panel, cell-based, JC-1 fluorescence, basal, 24 h, 100 nL (AID 1138);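 note: A549 lung adenocarcinoma cells under basal conditions with no added stimulus; test concentration not given here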", "details": "higher = more signal"}
{"smiles": "CON=C(C)CCN1CCCCc2nc(C)c(C)cc21", "z-score": 1.19}
{"smiles": "CCOC(=O)[C@H](Cc1ccccc1)NC(=O)CCC1CC(OC(=O)NCc2cccc3ccccc23)CC2(CCCC(COC(=O)NCC3CCCCC3)O2)O1", "note": "(stereo partly drawn)", "z-score": 0.624}
{"smiles": "CO[C@H]1COC(=O)CCC[C@H](C)[C@@H](OC)COC(=O)CC=C[C@@H]1C", "z-score": -0.86}
{"smiles": "C[C@H]1C=CCC(=O)OC[C@H](C)C(=O)N2CCC[C@H]2C(=O)OC1", "z-score": -0.823}
{"smiles": "CC(=O)OC[C@H]1O[C@H](CCON=C(C)C)C=C[C@@H]1OC(C)=O", "z-score": 0.0315}
{"smiles": "CC(C)[C@@H](OCc1ccccc1)[C@H](C)C=NO[C@@H](C)c1cn([C@H](CO)Cc2ccccc2)nn1", "z-score": -1.02}
{"smiles": "O=C1C2=CC[C@H]3C(=O)N(C4CCCCC4)C(=O)[C@H]3[C@H]2[C@H](O)[C@@H]2O[C@H]12", "z-score": -1.65}
{"smiles": "CC(C)(C)N1C(=O)[C@H]2[C@H]3[C@H](O)[C@H](O)CC(=NNC(=O)OCc4ccccc4)[C@H]3CC[C@H]2C1=O", "z-score": -1.08}
{"smiles": "CC(C)(C)N1C(=O)[C@H]2[C@H]3[C@H](O)[C@H](O)CC(=NNC(=O)OCc4ccccc4)[C@@H]3CC[C@H]2C1=O", "z-score": -0.202}
{"smiles": "O=C1C2=CC[C@H]3C(=O)N(C[C@@H]4CCCO4)C(=O)[C@H]3[C@H]2[C@H](O)[C@@H]2O[C@H]12", "z-score": 0.982}
